This is part of a sample that, as a whole, favours compounds with a hit. Of some 83,000 tested, about 20% had one in any assay.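 Interpretation: 100, growth as untreated; towards 0, rising growth inhibition; 0, no net growth; 0 to -100, cell death. Compounds scoring below 10 were considered active.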 Active and inactive are the calls of the source.
What was measured:
Test in all cases: NCI-60 one-dose screen, 48 h (100 = growth as untreated, 0 = no growth, -100 = all killed)
SK-MEL-2 melanoma = conditions: 10 µM
EKVX NSCLC = conditions: 10 µM
SN12C renal = conditions: 10 µM
UO-31 renal = conditions: 10 µM
TK-10 renal = conditions: 10 µM unless noted
ACHN renal = conditions: 10 µM
CAKI-1 renal = conditions: 10 µM
A498 renal = conditions: 10 µM
CCRF-CEM leukemia = conditions: 10 µM
MOLT-4 leukemia = conditions: 10 µM

Measured: growth

CC1(C)N=C(N)N=C(N)N1c1cccc(Br)c1
inactive: SK-MEL-2 melanoma 65.3% | EKVX NSCLC 45.1% | SN12C renal 37.3% | UO-31 renal 50.2% | TK-10 renal 51.7% | ACHN renal 30.2% | CAKI-1 renal 70% | A498 renal 104% | CCRF-CEM leukemia 36.1% | MOLT-4 leukemia 41.4%

Cc1ccc(N)cc1[N+](=O)[O-]
inactive: SK-MEL-2 melanoma 128% | EKVX NSCLC 113% | SN12C renal 109% | UO-31 renal 83.3% | TK-10 renal 107% | ACHN renal 108% | CAKI-1 renal 102% | A498 renal 117% | CCRF-CEM leukemia 84.6% | MOLT-4 leukemia 76.3%

CCCCOC(OCCCC)c1ccccc1
inactive: SK-MEL-2 melanoma 108% | EKVX NSCLC 110% | SN12C renal 101% | UO-31 renal 98.4% | TK-10 renal 107% | ACHN renal 109% | CAKI-1 renal 96.3% | A498 renal 84.7% | CCRF-CEM leukemia 105% | MOLT-4 leukemia 106%

COc1cc2cc(c1Cl)N(C)C(=O)C[C@H](OC(=O)[C@H](C)N(C)C(C)=O)[C@]1(C)O[C@H]1[C@H](C)[C@@H]1C[C@@](O)(NC(=O)O1)[C@H](OC)C=C/C=C(\C)C2
active: UO-31 renal 7.35% | CAKI-1 renal 6.3% | A498 renal 4.38% | CCRF-CEM leukemia -7.22%
inactive: SK-MEL-2 melanoma 55.5% | EKVX NSCLC 31.3% | SN12C renal 27.6% | TK-10 renal 26.5% | ACHN renal 16.6% | MOLT-4 leukemia 14.2%

S=C(Nc1ccccc1)N1CCCCC1
inactive: SK-MEL-2 melanoma 98% | EKVX NSCLC 105% | SN12C renal 102% | UO-31 renal 88.4% | TK-10 renal 109% | ACHN renal 94.5% | CAKI-1 renal 94.6% | A498 renal 77.6% | CCRF-CEM leukemia 102% | MOLT-4 leukemia 98%

O=c1[nH]n(-c2ccccc2)c(=O)cc1Cl
inactive: SK-MEL-2 melanoma 104% | EKVX NSCLC 110% | SN12C renal 93.3% | UO-31 renal 84.7% | TK-10 renal 102% | ACHN renal 98.5% | CAKI-1 renal 121% | A498 renal 108% | CCRF-CEM leukemia 106% | MOLT-4 leukemia 95.4%

O=C(Nc1cc(-c2ccccc2)[nH]n1)c1ccc(Cl)cc1
inactive: SK-MEL-2 melanoma 78% | EKVX NSCLC 101% | SN12C renal 84.1% | UO-31 renal 59.1% | TK-10 renal 66.6% | ACHN renal 60.8% | CAKI-1 renal 76.3% | A498 renal 78.6% | CCRF-CEM leukemia 62% | MOLT-4 leukemia 85.2%

O=C1OC[C@H]2[C@H](c3ccc(O)c(O)c3)c3cc(O)c(O)cc3C[C@H]12
inactive: SK-MEL-2 melanoma 26.4% | EKVX NSCLC 152% | SN12C renal 110% | UO-31 renal 47.2% | TK-10 renal 118% | ACHN renal 112% | CAKI-1 renal 136% | A498 renal 134% | CCRF-CEM leukemia 205% | MOLT-4 leukemia 281%

CCOC(=O)CCCC(=O)OCC
inactive: SK-MEL-2 melanoma 111% | EKVX NSCLC 108% | SN12C renal 114% | UO-31 renal 89.7% | TK-10 renal 101% | ACHN renal 105% | CAKI-1 renal 95.2% | A498 renal 92.1% | CCRF-CEM leukemia 110% | MOLT-4 leukemia 101%

CCOc1ccc(I)cc1
inactive: SK-MEL-2 melanoma 130% | EKVX NSCLC 105% | SN12C renal 97.1% | UO-31 renal 89% | TK-10 renal 112% | ACHN renal 110% | CAKI-1 renal 113% | A498 renal 101% | CCRF-CEM leukemia 121% | MOLT-4 leukemia 115%

Cc1ccc(C(=O)N/N=C/c2ccc3c(c2)OCO3)cc1
inactive: SK-MEL-2 melanoma 90.4% | EKVX NSCLC 101% | SN12C renal 96% | UO-31 renal 78.2% | TK-10 renal 98% | ACHN renal 94.3% | CAKI-1 renal 93.3% | A498 renal 96.6% | CCRF-CEM leukemia 84.8% | MOLT-4 leukemia 91.2%

c1cc[n+](C2c3ccccc3C([n+]3ccccc3)c3ccccc32)cc1 (stereo not given)
inactive: SK-MEL-2 melanoma 92.8% | EKVX NSCLC 48.3% | SN12C renal 26.7% | UO-31 renal 61.8% | TK-10 renal 52% | ACHN renal 91.8% | CAKI-1 renal 87.3% | A498 renal 94.9% | MOLT-4 leukemia 86.5%
active: CCRF-CEM leukemia -42.3%

COc1ccc(Oc2c(I)cc(CC(NC(C)=O)C(=O)O)cc2I)cc1 (stereo not given)
inactive: SK-MEL-2 melanoma 102% | EKVX NSCLC 67.9% | SN12C renal 83.8% | UO-31 renal 71.7% | TK-10 renal 113% | ACHN renal 97.6% | CAKI-1 renal 57.4% | A498 renal 79.7% | CCRF-CEM leukemia 78.4% | MOLT-4 leukemia 60.9%

NC(C(=O)O)C(O)c1ccco1 (stereo not given)
inactive: SK-MEL-2 melanoma 115% | EKVX NSCLC 109% | SN12C renal 111% | UO-31 renal 96.6% | TK-10 renal 101% | ACHN renal 113% | CAKI-1 renal 97.4% | A498 renal 94.5% | CCRF-CEM leukemia 94% | MOLT-4 leukemia 112%

O=C(O)[C@@H]1[C@H]2C[C@H]3c4[nH]c5ccccc5c4CCN3C[C@@H]2CC[C@@H]1O
inactive: SK-MEL-2 melanoma 30.5% | EKVX NSCLC 110% | SN12C renal 107% | UO-31 renal 82.8% | TK-10 renal 104% | ACHN renal 100% | CAKI-1 renal 105% | A498 renal 130% | CCRF-CEM leukemia 103% | MOLT-4 leukemia 139%

CC(=O)OCCC(C)CCC=C(C)C (stereo not given)
inactive: SK-MEL-2 melanoma 98.1% | EKVX NSCLC 100% | SN12C renal 101% | UO-31 renal 88% | TK-10 renal 106% | ACHN renal 104% | CAKI-1 renal 103% | A498 renal 100% | CCRF-CEM leukemia 104% | MOLT-4 leukemia 114%

Cc1cccc(CO)c1
inactive: SK-MEL-2 melanoma 110% | EKVX NSCLC 113% | SN12C renal 106% | UO-31 renal 92.9% | TK-10 renal 108% | ACHN renal 111% | CAKI-1 renal 100% | A498 renal 108% | CCRF-CEM leukemia 110% | MOLT-4 leukemia 106%

CN(C)c1ccc(C(c2ccc(O)cc2)c2ccc(N(C)C)cc2)cc1
inactive: SK-MEL-2 melanoma 101% | EKVX NSCLC 91.3% | SN12C renal 92% | UO-31 renal 81.2% | TK-10 renal 117% | ACHN renal 103% | CAKI-1 renal 93.7% | A498 renal 85.8% | CCRF-CEM leukemia 96.3% | MOLT-4 leukemia 86.4%

CCC/C=C(/C(C)=O)C(=O)OCC
inactive: SK-MEL-2 melanoma 132% | EKVX NSCLC 168% | SN12C renal 101% | UO-31 renal 101% | TK-10 renal 139% | ACHN renal 103% | CAKI-1 renal 128% | A498 renal 132% | CCRF-CEM leukemia 143% | MOLT-4 leukemia 135%

O=C1c2ccccc2C(=O)N1OCc1ccccc1
inactive: SK-MEL-2 melanoma 96.7% | EKVX NSCLC 98.7% | SN12C renal 110% | UO-31 renal 79.1% | TK-10 renal 133% | ACHN renal 101% | CAKI-1 renal 95.2% | A498 renal 134% | CCRF-CEM leukemia 97.3% | MOLT-4 leukemia 93.7%

CCOC(=O)C1OC1c1ccccc1 (stereo not given)
inactive: SK-MEL-2 melanoma 114% | EKVX NSCLC 98.4% | SN12C renal 105% | UO-31 renal 89.2% | TK-10 renal 103% | ACHN renal 104% | CAKI-1 renal 98.6% | A498 renal 96.8% | CCRF-CEM leukemia 109% | MOLT-4 leukemia 107%

Nc1nc(OCc2ccccc2)c2[nH]cnc2n1
inactive: SK-MEL-2 melanoma 107% | EKVX NSCLC 95% | SN12C renal 105% | UO-31 renal 96.9% | TK-10 renal 82.1% | ACHN renal 73.5% | CAKI-1 renal 74% | A498 renal 86.1% | CCRF-CEM leukemia 143% | MOLT-4 leukemia 73%

O=S(=O)(O)C(Nc1ccccc1)c1ccccc1 (stereo not given)
inactive: SK-MEL-2 melanoma 82.2% | EKVX NSCLC 104% | SN12C renal 97.8% | UO-31 renal 92.7% | TK-10 renal 100% | ACHN renal 97.6% | CAKI-1 renal 93.8% | A498 renal 81.3% | CCRF-CEM leukemia 115% | MOLT-4 leukemia 106%

Oc1ccc(N=Nc2ccc(Br)cc2)c(O)c1
inactive: EKVX NSCLC 47.4% | SN12C renal 54.1% | UO-31 renal 30.3% | TK-10 renal 39.2% | ACHN renal 49.8% | A498 renal 23.5% | MOLT-4 leukemia 21.2%
active: SK-MEL-2 melanoma -5.42% | CAKI-1 renal 3.01% | CCRF-CEM leukemia -20%

FC(F)(F)c1ccc2c(c1)N(CCCN1CCN(C3CC3)CC1)c1ccccc1S2
inactive: SK-MEL-2 melanoma 90.4% | EKVX NSCLC 86.8% | SN12C renal 47.7% | UO-31 renal 17.6% | TK-10 renal 80% | ACHN renal 78.1% | CAKI-1 renal 17.3% | CCRF-CEM leukemia 26.5% | MOLT-4 leukemia 34%
active: A498 renal 9.76%

CCOC(=O)Nc1nn[nH]n1
inactive: SK-MEL-2 melanoma 109% | EKVX NSCLC 112% | SN12C renal 103% | UO-31 renal 96.6% | TK-10 renal 114% | ACHN renal 100% | CAKI-1 renal 113% | A498 renal 83.8% | CCRF-CEM leukemia 95% | MOLT-4 leukemia 98.4%

O=C(CCNNC(=O)c1ccncc1)NCc1ccccc1
active: CCRF-CEM leukemia 5.43%
inactive: SK-MEL-2 melanoma 94.3% | EKVX NSCLC 106% | SN12C renal 97.1% | UO-31 renal 91.3% | TK-10 renal 133% | ACHN renal 93% | CAKI-1 renal 109% | A498 renal 110% | MOLT-4 leukemia 99%

COC(=O)Nc1nc2ccc(C(=O)c3ccc(F)cc3)cc2[nH]1
active: SK-MEL-2 melanoma -20.1% | UO-31 renal 1.98% | A498 renal 7.59% | CCRF-CEM leukemia -46% | MOLT-4 leukemia -27%
inactive: EKVX NSCLC 36.7% | SN12C renal 29.8% | TK-10 renal 17.3% | ACHN renal 33.2% | CAKI-1 renal 15.2%

C#CC(C)(O)c1ccc(Cl)cc1 (stereo not given)
inactive: SK-MEL-2 melanoma 106% | EKVX NSCLC 98.6% | SN12C renal 113% | UO-31 renal 99.4% | TK-10 renal 106% | ACHN renal 110% | CAKI-1 renal 103% | A498 renal 98% | CCRF-CEM leukemia 103% | MOLT-4 leukemia 107%

Cc1cc(/C=C/c2ccc3cc(N(C)C)ccc3[n+]2C)c(C)n1-c1ccccc1
active: SK-MEL-2 melanoma -51.6% | EKVX NSCLC 0.119% | SN12C renal -25.7% | UO-31 renal 1.75% | TK-10 renal -5.02% | ACHN renal -83.5% | CAKI-1 renal -31% | A498 renal -25% | CCRF-CEM leukemia 0.765% | MOLT-4 leukemia 0.162%
